Assay outcomes as filed in PubChem BioAssay.
aSyn 5UTR act = Activators via SNCA 5'UTR binding, MLPCN | alpha-synuclein 5'UTR reporter, activators screen | activity score, % (tested at 7.5 µM), hits read low | hit rate 7.1% among 300,000 | AID 1814, 2009; in the data active = activity score below about -60%
Active calls of the source: *. These entries were drawn from the full list.

Screening N/C(=N\OC(=O)c1ccc([N+](=O)[O-])cc1)c1ccc(Br)cc1 returned aSyn 5UTR act -81*.
For C/C(=N\NC(=O)C1CCCN(S(=O)(=O)c2ccccc2)C1)c1ccccn1 (stereo not given) the results were aSyn 5UTR act 67.
Screening Cc1cc([N+](=O)[O-])ccc1NC(=O)c1cccc(NC(=O)C(C)C)c1 returned aSyn 5UTR act -99*.
For Brc1ccc(Cn2c(-c3cncs3)nc3ccccc32)cc1 the results were aSyn 5UTR act -112*.
COc1ccccc1Oc1ccc(N/C=C/C(=O)c2ccc(C)o2)cc1 was read as aSyn 5UTR act -89*.
For Cc1cc(C)cc(Oc2ncnc3c2ncn3Cc2c(Cl)cccc2Cl)c1 the results were aSyn 5UTR act 35.
`CC1Cc2cc(/C=C3/SC(=S)NC3=O)ccc2O1` (stereo not given) gave aSyn 5UTR act -106*.
Screening CCc1ccc(NS(=O)(=O)c2ccc3[nH]cc(C(=O)N4CCc5ccccc54)c(=O)c3c2)cc1 returned aSyn 5UTR act -128*.
For O=C(Nc1cccc(O)c1)c1ccc(Br)cc1 the results were aSyn 5UTR act -181*.
Screening COC(=O)c1ccc(N=NN2CCOCC2)cc1 returned aSyn 5UTR act -147*.
CN(Cc1nccs1)C(=O)c1ccc2nc(Cc3ccccc3F)oc2c1 was read as aSyn 5UTR act -131*.
Cc1ccccc1C(=O)/C(C#N)=N/Nc1c(C)n(C)n(-c2ccccc2)c1=O was read as aSyn 5UTR act 79.
For O=C(c1ccc(Br)cc1)c1cc([N+](=O)[O-])ccc1N1CCCCC1 the results were aSyn 5UTR act 92.
`C=CCn1c(SCC(C)=O)nc2scc(-c3ccc(C)o3)c2c1=O` gave aSyn 5UTR act -150*.
`O=C(N/N=C/c1cccs1)c1ccccn1` gave aSyn 5UTR act -79*.
`CC(C)(C)C(=O)Nc1nnc(SCc2cccc(F)c2)s1` gave aSyn 5UTR act -174*.
COc1cccc(-c2nc(-c3ccccn3)no2)c1 was read as aSyn 5UTR act 104.
For CS(=O)(=O)c1ccccc1C(=O)Nc1ccc(-c2nc3ccccc3[nH]2)cc1 the results were aSyn 5UTR act -156*.
For Cc1occc1C(=O)N=Nc1c(O)[nH]c2ccc(Br)cc12 the results were aSyn 5UTR act -237*.
COc1ccc(/C(C)=N/Nc2nc3ccccc3nc2C)cc1 was read as aSyn 5UTR act -67*.
`CCOC(=O)c1ccc(NC(=O)c2ccccc2C)cc1` gave aSyn 5UTR act -156*.
Screening CN(Cc1nc(-c2ccccc2)no1)C1CCOCC1 returned aSyn 5UTR act -98*.
Screening N#CC(C(=O)C12CC3CC(CC(C3)C1)C2)c1nc2ccccc2[nH]1 (stereo not given) returned aSyn 5UTR act -74*.
`O=C(O)c1ccc2c3n(nc2c1)-c1ccc(Cl)cc1CO3` gave aSyn 5UTR act -161*.
`C/C(=N\NC(=O)c1ccn[nH]1)c1cn(C)nc1C` gave aSyn 5UTR act -98*.
`c1ccc(OCCSc2nc3ccccc3[nH]2)cc1` gave aSyn 5UTR act -128*.
For O=C1NCCC/C1=N/Nc1cc(F)ccc1F the results were aSyn 5UTR act -113*.
`Cc1ccc2nc(-c3cccc(NC(=O)c4ccco4)c3)[nH]c2c1` gave aSyn 5UTR act -121*.
`CCOc1ccc(/C=N/Nc2cc(C)nc(N3CCOCC3)n2)cc1` gave aSyn 5UTR act -105*.
`O=C1N=c2ccccc2=C1c1sc(Nc2cccc(O)c2)nc1O` gave aSyn 5UTR act -90*.
For O=C(Nc1ccc(NC(=O)C2CCCCC2)nc1)c1cccs1 the results were aSyn 5UTR act -124*.
For Cn1cccc1C(=O)C(=O)Nc1cc(Cl)cc(Cl)c1 the results were aSyn 5UTR act -155*.
`O=C(Oc1ccc(-c2ccccc2)cc1)N1CCCCC1` gave aSyn 5UTR act -169*.
For CCCCCCc1cc2cc(C(=O)Nc3ccccc3)c(=O)oc2cc1O the results were aSyn 5UTR act 92.
`COc1ccc(N=C2NC(=O)/C(=C/c3ccco3)S2)cc1` gave aSyn 5UTR act -127*.
`Cc1c(NC(=O)c2ccc(C(C)(C)C)cc2)cccc1[N+](=O)[O-]` gave aSyn 5UTR act -133*.
`CC12CCC(C(=O)Nc3nc4ccccc4s3)(OC1=O)C2(C)C` (stereo not given) gave aSyn 5UTR act -113*.
For CC1=CC(C)(C)N=C(Nc2ccc(C)cc2)S1 the results were aSyn 5UTR act -169*.
COc1ccc(C(=O)Nn2c(SCc3cccc([N+](=O)[O-])c3)nc3ccccc3c2=O)cc1 was read as aSyn 5UTR act 66.
Screening CC(=O)c1c(C)[nH]c(C(=O)NCCc2c[nH]c3ccccc23)c1C returned aSyn 5UTR act -89*.
`O=C(Oc1cccc(/C=N/NC(=O)c2ccccn2)c1)c1ccc([N+](=O)[O-])cc1` gave aSyn 5UTR act -100*.
Cn1cnc2cc(NC(=O)c3cccs3)ccc21 was read as aSyn 5UTR act -97*.
`O=C(Nc1nc2ccc(F)cc2s1)C1CCCO1` (stereo not given) gave aSyn 5UTR act -145*.
For O=C(Nc1ccccc1)C(=O)Nc1ccc2c(c1)N(C(=O)C1CC1)CCC2 the results were aSyn 5UTR act -121*.
Screening O=c1c(-c2ccccc2)c[nH]n1-c1cccc([N+](=O)[O-])c1 returned aSyn 5UTR act -87*.
COc1ccc(OC)c(-c2nnc(-c3ccc(C)o3)o2)c1 was read as aSyn 5UTR act -63*.
CC(=O)Oc1ccc(C(=O)Nc2ccc(C3(C#N)CCCC3)cc2)cc1 was read as aSyn 5UTR act -142*.
Screening CC(NS(=O)(=O)c1cccc(Cl)c1)C(=O)Nc1ccc(-c2nc3ccccc3s2)cc1 (stereo not given) returned aSyn 5UTR act -139*.
Cc1cc(NC(=O)C(Cl)c2ccccc2)no1 (stereo not given) was read as aSyn 5UTR act -74*.
Screening CC(=O)Oc1ccc(C(=O)Nc2cc(C)on2)cc1 returned aSyn 5UTR act -84*.
`c1ccc(Nc2nc(-c3cccs3)cs2)nc1` gave aSyn 5UTR act -165*.
For Cc1ccc(NC(=O)c2ccc3nsnc3c2)c(C)c1 the results were aSyn 5UTR act -102*.
COc1ccc(CCn2c(=N)c(C(=O)N3CCN(C)CC3)cc3c(=O)n4ccccc4nc32)cc1 was read as aSyn 5UTR act -65*.
For CSc1nc2sc3c(c2c(=O)n1C)CCC(C)C3 (stereo not given) the results were aSyn 5UTR act -165*.
Screening CC(=O)c1sc(Nc2nc3cc4c(cc3s2)OCO4)nc1C returned aSyn 5UTR act -178*.
Screening COc1ccc2cc(-c3nc4ccccc4n3C)c(=O)oc2c1 returned aSyn 5UTR act -209*.
O=C(NCCC1CCCCN1S(=O)(=O)c1cccs1)C(=O)Nc1ccc(F)cc1 (stereo not given) was read as aSyn 5UTR act -87*.
Screening CC(C)OC(=O)c1cccc(NC(=O)c2ccccc2)c1 returned aSyn 5UTR act -132*.
Screening O=C(Nc1cccc2ccccc12)N1N=CCC1c1ccccc1 (stereo not given) returned aSyn 5UTR act -89*.
Cc1ccc(NC(=O)c2cnccn2)cc1 was read as aSyn 5UTR act -82*.
For COc1ccc(COc2cc(-c3cccc(OC)c3)nc3ccc(NC(=O)C(C)C)cc23)cc1 the results were aSyn 5UTR act -135*.
Screening Oc1cccc2ccc(/C=C/c3cccs3)nc12 returned aSyn 5UTR act -172*.
For Brc1ccc2nc(N3CCN(c4ccccc4)CC3)sc2c1 the results were aSyn 5UTR act -143*.
For CCc1ccc2oc(-c3ccc(OC)cc3)cc(=Nc3c(C)n(C)n(-c4ccccc4)c3=O)c2c1 the results were aSyn 5UTR act -77*.
CC(C)c1ccc(Nc2nc(CC(=O)O)cs2)cc1 was read as aSyn 5UTR act -77*.
For Cc1cc(C)n2nc(-c3ccccc3)cc2n1 the results were aSyn 5UTR act -97*.
`O=C(CSCc1ccco1)c1ccc(Cl)s1` gave aSyn 5UTR act -116*.
COc1ccc(/C=N/NC(=O)c2ccncc2)cc1COc1ccc(NC(C)=O)cc1 was read as aSyn 5UTR act 80.
